Shown are actives, neighbours in structure and some others; about 3.8% of the full set was active somewhere.
Cardio protect = modulators protecting cardiomyocytes from myocardial damage. H9c2 cardiomyocytes, H2O2 injury protection, ATPLite, 2 h. AID 588492. hit rate 0.63% among 360,000. protection from H2O2 cell death, % at 20 µM;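 active means compounds giving at least 50% protection of heart cells from peroxide-induced death in the single-dose screen, raw or plate-pattern-corrected value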;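 further: 0% = DMSO wells with peroxide and 100% = DMSO wells without peroxide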
Yeast superoxide = lowers age-related superoxide in aged yeast cells. superoxide response (% of plate mean), % at 10 µM. hit rate 0.18% among 330,000. S. cerevisiae aged cells, superoxide DHE fluorescence; hits give low values;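 active means superoxide response under a set limit, about three screen SD below normal, cut at about 65% in these data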;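 further: yeast aged for seven days with compound at 30 °C before DHE staining; 100% = average MFI of all compound-treated wells on the plate with controls excluded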
MPTP inh = permeability transition pore inhibition. isolated mouse mitochondria, Ca2+ swelling absorbance, 30 min. inhibition, % at 10 µM. hit rate 1.4% among 360,000;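 active means inhibition of 50% or more, scaled per plate between neutral and stimulator controls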;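 further: 0% = DMSO wells given calcium and 100% = 1 mM EGTA wells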
FAS TE block = inhibitors of human fatty acid synthase thioesterase domain. P49327. recombinant FAS-TE, OMFH fluorogenic substrate, fluorescence endpoint. inhibition, % at 15 µM. hit rate 0.67% among 360,000;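 active means compounds whose normalised, plate-corrected inhibition of enzyme fluorescence in the single-dose primary screen is 50% or more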;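 further: 0% = DMSO with enzyme and 100% = substrate without enzyme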
Mot1-301 SUMO = blocks SUMOylation pathway, rescuing yeast Mot1-301 growth. growth rescue, % at 18.8 µM. S. cerevisiae Mot1-301 growth rescue, ATP luminescence, 38.5C; percent above DMSO median, 100 means doubled. hit rate 1% among 320,000;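 active means every valid replicate shows activation above 250% relative to neutral control wells; inactive means the rest, any valid replicate at or below 250%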;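 further: OY570 slx delta 5 strain wells were the positive control but not used for scaling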
aDG glyco up = increases alpha dystroglycan glycosylation | Pro5-aDG cells, alpha-DG glycosylation AlphaScreen (IIH6); 0% Pro5, 100% B10-LARGE cell signal | activation, % at 10 µM | hit rate 0.22% among 360,000;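 active means activation of at least 8% versus controls, or a plate z-score of at least 8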;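 further: Pro5 are CHO cells carrying HIG-tagged alpha-DG that lacks glycosylation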
FAS-TE inh conf = FAS thioesterase (human) inhibition, confirmation; shares compounds with FAS TE block; recombinant FAS-TE, OMFH fluorogenic substrate, fluorescence; inhibition, % at 15 µM; hit rate 45% among 2,300; AID 624325;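 active means compounds inhibiting the enzyme by at least 50% at 15 µM in any one of the replicates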;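 further: 0% = enzyme with DMSO only and 100% = wells lacking enzyme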
An asterisk follows results filed as active; nt = no result shown.

SMILES	Cardio protect	Yeast superoxide	MPTP inh	FAS TE block	Mot1-301 SUMO	aDG glyco up	FAS-TE inh conf
CCOC(=O)C1C(=O)C(=O)N(Cc2ccccc2)C1C(=O)OCC (stereo not given)	-0.2	nt	-1.3	-4.3	nt	0.1	nt
COc1ccc(/C=C(\C#N)C(=O)OCC(=O)NCc2ccco2)cc1	1.5	97.0	0.6	-3.9	22.3	0.8	nt
CC1(C(=O)NS(=O)(=O)c2ccccc2Cl)CCN1C(=O)CCC1CCCC1 (stereo not given)	20.5	nt	2.0	-10.0	nt	-0.2	nt
Cc1cc(C(=O)N/N=C/c2cc([N+](=O)[O-])ccc2O)c2ccccc2n1	56.1*	112.5	5.0	76.9*	-2.6	-0.3	96.8*
COC(=O)c1cc(NC(=O)N2c3ccccc3Sc3ccccc32)cc(C(=O)OC)c1	-6.0	110.8	2.6	72.1*	9.7	-0.1	27.7
COc1ccc(NC(=O)C2CCCN(C(=O)Nc3ccc(OC)cc3)C2)cc1 (stereo not given)	3.7	116.8	0.9	-6.7	25.2	0.0	nt
C[C@H](CO)N1C[C@H](C)[C@@H](CN(C)S(=O)(=O)c2ccc(F)cc2)Oc2c(NC(=O)Nc3ccc(C(F)(F)F)cc3)cccc2C1=O	1.4	109.6	-2.1	50.3*	-19.7	0.7	46.9
COC(=O)c1ccccc1S(=O)(=O)N1CCC(C(=O)OC(C)C(=O)N(C)Cc2ccccc2)CC1 (stereo not given)	0.8	nt	-0.2	-0.2	nt	0.0	nt
Cc1ccc(S(=O)(=O)N(C)C)cc1NC(=O)COC(=O)C1=COCCO1	10.0	70.2	0.4	-0.3	0.0	0.0	nt
CCCCNC(=O)N1CCN(c2ncccn2)CC1	6.7	86.3	-1.3	-7.3	52.5	0.1	nt
O=C(CNC(=O)c1ccc2c(c1)OCO2)N/N=C/c1cccc([N+](=O)[O-])c1	5.8	110.5	-0.5	55.0*	-28.0	0.2	30.0
CC(=O)Nc1cccc(-c2ccnc3c2CC(C)(C(=O)Nc2cccc(OC(F)(F)F)c2)O3)c1 (stereo not given)	10.9	nt	2.7	17.0	nt	0.0	nt
COc1cc(-c2cc(C(=O)Nc3c(Cl)cc(Cl)cc3Cl)c3ccccc3n2)cc(OC)c1OC	6.2	89.8	3.0	55.6*	-21.9	-0.2	19.5
Cc1ccc2c(c1)[C@H]1[C@H](CO2)[C@H](c2ccccc2)[C@]2(C)C(=O)Nc3ccccc3C(=O)N12	-3.7	104.9	0.7	53.2*	341.1*	-0.1	29.7
O=C(CN1c2ccccc2Sc2ccccc21)N/N=C/c1ccc([N+](=O)[O-])cc1	-5.7	94.4	5.6	69.1*	0.7	0.2	16.1
COc1ccccc1NC(=O)NNC(=O)CN1C(=O)COc2ccccc21	1.7	112.1	0.0	-4.7	135.3	-0.1	nt
COc1ccc(NC(=O)C(OC(=O)c2cnc(C)cn2)c2ccccc2)cc1Cl (stereo not given)	4.2	117.8	0.8	2.8	4.0	0.0	nt
O=C(CN(C(=O)c1cccc([N+](=O)[O-])c1)C1CCCCC1)Nc1ccc(Cl)c([N+](=O)[O-])c1	-6.9	80.0	45.0	80.8*	2.5	1.7	26.3
O=C(/C=C/c1cccc([N+](=O)[O-])c1)N1CCN(c2ccc(F)cc2)CC1	-3.7	82.8	2.4	79.7*	-1.4	-0.2	80.5*
CC1=C/C(=C\C=C(C#N)C#N)N(C)c2ccccc21	4.4	97.8	12.0	3.9	-13.8	-0.2	nt
CN1CCC(N(C)C(=O)/C(C#N)=C/c2ccc(OC(F)F)cc2)CC1	24.6	nt	0.3	1.1	nt	0.2	nt
COc1ccc(C2(O)CN(c3ccc(C)cc3)C3=[N+]2CCCC3)cc1 (stereo not given)	-9.8	101.0	-0.4	-3.6	9.8	0.8	nt
COc1nnc(-c2ccc(C)c(S(=O)(=O)NCC3CCCO3)c2)c2ccccc12 (stereo not given)	1.6	108.8	-0.5	-3.5	-5.3	0.0	nt
O=[N+]([O-])c1ccc(Cn2cc(-c3cccc(C(F)(F)F)c3)nn2)cc1	-0.8	98.5	2.2	54.7*	190.2	0.1	4.0
CC(C)NC(=O)C1(S(=O)(=O)c2ccccc2)CC=CC1	-4.7	98.9	-1.7	-1.9	9.0	0.0	nt
SMILES	Cardio protect	Yeast superoxide	MPTP inh	FAS TE block	Mot1-301 SUMO	aDG glyco up	FAS-TE inh conf
Cc1nc2[nH]c(=S)n(C)c(=O)c2nc1C	9.4	108.8	0.7	-9.4	15.1	-0.1	nt
Cc1ccc([N+](=O)[O-])cc1NC(=O)CN(C1CCCCC1)S(=O)(=O)c1ccc(Cl)cc1	9.7	nt	-7.8	54.2*	nt	-0.2	19.0
CCN1C(=O)[C@H]2[C@@H](c3ccc(C)cc3)N3C(=O)N(c4ccccc4)C(=O)[C@@]3(Cc3ccc(Cl)cc3)[C@H]2C1=O	5.0	109.9	1.0	62.9*	160.3	0.3	32.5
O=C1CC(NC(=O)C(F)(F)F)c2cc3c(cc21)OCO3 (stereo not given)	1.6	96.2	-1.4	-6.2	-3.3	-0.4	nt
CCCCCCC(=O)Nc1ccc(Cl)cn1	0.9	107.5	-1.5	0.1	-9.0	-0.1	nt
O=S(=O)(c1ccc(N2CCC(c3ccc(Cl)cc3)=N2)cc1)N(CCO)CCO	9.4	110.5	2.8	88.9*	-4.7	1.0	92.7*
C/C(=N\NC(=O)C1CC1(c1ccccc1)c1ccccc1)c1cccc([N+](=O)[O-])c1 (stereo not given)	-6.4	111.3	1.9	-3.5	1.9	-0.1	nt
COc1ccc(CCNC(=O)CN2C(=O)NC(c3ccccc3)(c3ccccc3)C2=O)cc1	0.4	91.6	0.8	7.5	-14.2	0.1	nt
CCc1ccccc1C1=CC(=O)C[C@H](c2ccc(OC)cc2)C1	-7.2	102.7	2.0	21.5	49.0	0.4	nt
O=C(Sc1nnc(-c2ccccc2)o1)N1c2ccccc2Sc2ccccc21	-9.4	101.8	-0.9	59.7*	-6.7	-0.3	28.4*
N#C/C(=C/c1ccc2c(c1)OCO2)C(=O)NCCc1c[nH]c2ccccc12	2.8	98.0	0.2	52.0*	-16.1	0.1	33.8
O=C(NC1CCCC1)C(c1c[nH]c2ccccc12)N(C(=O)Cn1nnc(-c2ccc(Cl)cc2)n1)c1ccccc1 (stereo not given)	43.1	84.3	1.6	64.5*	-10.1	-0.3	30.2
Cc1cc(S(=O)(=O)ON2C(=O)c3ccccc3C2=O)ccc1F	3.1	103.5	0.6	82.2*	-3.2	-0.1	79.2*
C[C@@]12C(=O)Nc3ccc(Cl)cc3C(=O)N1[C@H]1c3cc(Cl)ccc3OC[C@@H]1[C@@H]2c1ccccc1	-2.2	84.0	-0.1	77.4*	188.7	0.0	24.2
CCc1ccc(C(=O)COC(=O)c2cc([N+](=O)[O-])ccc2NCCO)cc1	-15.2	93.1	-1.4	84.3*	-4.1	0.4	72.9*
Cc1cc(C)c(C(=O)COC(=O)c2cc([N+](=O)[O-])ccc2NCCO)cc1C	-11.2	97.1	-3.7	52.4*	10.9	0.7	36.6*

High-throughput results: PubChem, several laboratories
